# Screening data as filed in PubChem.
# An excerpt weighted towards active compounds, which were near 14% of everything screened.
# USP10 block – inhibitors of human USP10 deubiquitinase; AID 1645856; 47,000 tested, 1.1% active; inhibition, % at 20 µM; Q14694; purified USP10, Ub-rhodamine fluorescence, 60 min
# Target sequence (Q14694 whole entry, looked up): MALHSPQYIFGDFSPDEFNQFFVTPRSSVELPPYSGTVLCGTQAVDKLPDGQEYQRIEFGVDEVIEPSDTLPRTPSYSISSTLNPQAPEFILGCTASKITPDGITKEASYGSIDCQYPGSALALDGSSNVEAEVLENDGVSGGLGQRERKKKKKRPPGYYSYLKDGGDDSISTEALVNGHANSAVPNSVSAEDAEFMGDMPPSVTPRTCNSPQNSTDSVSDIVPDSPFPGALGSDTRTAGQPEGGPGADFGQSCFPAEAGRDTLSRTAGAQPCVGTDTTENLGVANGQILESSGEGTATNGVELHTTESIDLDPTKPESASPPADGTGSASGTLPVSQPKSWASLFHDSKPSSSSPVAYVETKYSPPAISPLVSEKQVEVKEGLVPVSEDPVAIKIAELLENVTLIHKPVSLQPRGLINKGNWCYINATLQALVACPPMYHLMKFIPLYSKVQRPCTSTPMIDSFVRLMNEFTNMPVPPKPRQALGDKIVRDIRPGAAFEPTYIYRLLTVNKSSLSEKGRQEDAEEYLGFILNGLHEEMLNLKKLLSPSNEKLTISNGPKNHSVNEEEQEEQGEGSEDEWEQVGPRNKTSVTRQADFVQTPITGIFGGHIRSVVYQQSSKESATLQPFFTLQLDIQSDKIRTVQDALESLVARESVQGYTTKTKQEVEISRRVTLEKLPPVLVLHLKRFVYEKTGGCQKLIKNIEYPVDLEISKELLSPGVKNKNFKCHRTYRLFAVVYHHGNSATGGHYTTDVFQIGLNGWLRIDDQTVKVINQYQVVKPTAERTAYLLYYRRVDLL
# USP30 block – blocks human USP30 ubiquitin-rhodamine cleavage; Q70CQ3; purified USP30, Ub-rhodamine cleavage fluorescence; inhibition, % at 25 µM; 47,000 tested, 5.3% active
# USP28 block – inhibitors of human USP28 deubiquitinase. Q96RU2. purified USP28, Ub-rhodamine cleavage fluorescence, 30 min. inhibition, % at 25 µM. 47,000 tested, 3% active
# USP8 block – human USP8 deubiquitinase inhibition. P40818. inhibition, % at 20 µM. 47,000 tested, 4.2% active. purified USP8, Ub-rhodamine cleavage fluorescence, 30 min
# USP17 inh – inhibitors of human USP17 deubiquitinase; A8MUK1; purified USP17, Ub-rhodamine cleavage fluorescence, 3 h; inhibition, % at 50 µM; 47,000 tested, 6.5% active; AID 1645855
# * hit, by the source's call; · = not tested or not shown. Rule as the data show it: active = inhibition above about 30%; inactive = the rest.
SMILES,USP10 block,USP30 block,USP28 block,USP8 block,USP17 inh
CC1CS(=O)(=O)N(c2ccc(C(=O)NCCc3ccccc3F)cc2)C1=O (centres undefined),-1,23,9,6,6
Cc1csc(SCc2cc(=O)c(OC(=O)c3cccc(F)c3)co2)n1,6,-12,12,61*,18
Cc1cccc(CNC(=O)CN2C(=O)C3CCCN3C(=O)c3ccc(F)cc32)c1 (centres undefined),-1,-2,-13,4,1
Cc1ccc(N2CCC(NS(=O)(=O)Cc3ccccc3)C2=O)cc1C (centres undefined),-1,-3,10,-10,9
CC1(C)C(=O)CC[C@@]2(C)C1CC[C@]1(C)C2CC[C@@H]2[C@H]3[C@H]4OC[C@@]3(CCC4(C)C)CC[C@]21C (some centres undefined),0,31*,4,25,13
COc1ccc(-c2[nH]nc3c2C(c2cccc(OC)c2OC)CC(=O)O3)cc1 (centres undefined),0,-5,-8,0,-14
COc1cccc(C2c3[nH]c4ccccc4c3C[C@@H]3C(=O)N(CCCN4CCOCC4)CC(=O)N23)c1 (some centres undefined),-7,37*,-12,-27,-17
O=C(Nc1ccc(C(F)(F)F)cc1)C1CC(=O)N(c2ccc3c(c2)OCCO3)C1 (centres undefined),10,34*,19,25,35*
O=C(N[C@@H]1CC[C@@H](Oc2ccccc2)[C@H](O)[C@H]1O)C1CCOCC1,1,21,12,8,13
Cc1ccc(NC(=O)CN(C)C(=O)c2cn(-c3ccccc3)nc2-c2cccnc2)cc1,-1,-15,-11,-38,·
COCC1CN(C(=O)N(C)C)Cc2c1cnn2CC1CC1 (centres undefined),-2,11,6,-108,-9
COc1ccc(NC(=O)CSc2ccc(-c3cccnc3)nn2)cc1OC,-2,-7,-16,-17,-2
O=C(CCCc1c[nH]c2ccccc12)N1CCN(C(=O)c2ccc(Cl)cc2Cl)CC1,1,7,2,6,3
CC(C)c1ccc(C(C)NC(=O)c2cccc(N(C)C)c2)cc1 (centres undefined),4,-5,-6,2,39*
CC(C)c1ccc(S(=O)(=O)N2CCC(C(=O)N3CCc4sccc4C3)CC2)cc1,-9,12,7,19,3
COc1ccc(Nc2nc(NCc3ccccc3)nc3c2cnn3C)cc1,-1,28,-1,0,32*
Cc1nc(-c2noc(-c3cccc(F)c3)n2)cn1CC(=O)Nc1ccccc1,62*,-4,-5,38*,-17
Clc1ccc(Cc2nc(-c3ccc(N4CCOCC4)cc3)no2)cc1,0,·,·,0,12
C[C@@H](NC(=O)c1ccc2c(c1)OCO2)c1nc2cc(-c3ccccc3F)ncn2n1,1,15,14,2,17
Cc1ccc(CNC(=O)c2ccc(N3CCC(C)CC3)c([N+](=O)[O-])c2)cc1,5,-1,-20,-11,-7
Cc1nc2c(c(=O)n1CC(=O)Nc1ccccc1F)CCN(Cc1ccccc1)C2,-1,-59,-14,-11,-17
COc1ccc(C(CNC(=O)c2cc(-c3ccc(C)c(C)c3)on2)N2CCOCC2)cc1 (centres undefined),0,35*,11,9,21
O=C(NCc1ccccc1)c1ccc(-c2ccc(N3CCCC3)nn2)cc1,-3,-29,-2,-2,66*
Cn1c(NC(=O)c2cccs2)c(-c2ccc(Cl)cc2)c(=O)c2ccccc21,1,0,-10,-7,30
CC(CN=C1NS(=O)(=O)c2ccccc21)c1ccccc1 (centres undefined),9,16,15,29,14
SMILES,USP10 block,USP30 block,USP28 block,USP8 block,USP17 inh
c1ccc(CN2CCC3(COCc4cnc(-c5cccnc5)nc43)C2)cc1 (centres undefined),-1,-15,-17,-139,-37
COc1cc(Cl)ccc1C(=O)Nc1cccc(-n2cnnn2)c1C,13,47*,21,9,82*
COc1ccc(-c2cc3c(=O)n(CC(=O)NCCN4CCCC4)ncn3n2)cc1,-4,34*,18,13,43*
COc1ccc(NS(=O)(=O)c2cc(OC)ccc2NC(=O)c2cc3c(s2)CCC3)cc1,-3,-17,0,-1,31*
COc1ccc(-c2nc(CNS(=O)(=O)c3ccc(OC)cc3)cs2)cc1,3,0,19,-2,49*
CC1CCC2C(C)(C)C(O)CCC2(C)C12Cc1c(cc3c(c1O)CN(CCCCC(=O)O)C3=O)O2 (centres undefined),-16,-38,12,-63,49*
Cc1cc(Cl)ccc1NC(=O)COC(=O)c1n[nH]c2ccccc12,-7,-92,13,31*,6
Cc1ccc(-n2ncc3c(=O)[nH]c(SCC(=O)NCc4ccco4)nc32)cc1C,13,-65,-11,39*,-1
N#Cc1ccc(CC2(Cc3ccc(C#N)cc3)C(=O)N(Cc3ccccn3)C(=O)c3ccccc32)cc1,8,44*,20,16,16
O=C(O)c1ccccc1Cc1nc2scc(-c3ccccc3)c2c(=O)[nH]1,11,7,7,31*,14
COc1ccccc1/C=C/C(=O)Nc1nc2n(n1)C(c1ccc(Cl)cc1)CC(=O)N2 (centres undefined),11,39*,23,-16,44*
Cn1c(=O)c2c(nc3n(CCO)c(-c4ccc(Cl)cc4)cn23)n(C)c1=O,0,36*,10,-11,5
N#Cc1ccc(NC(=O)Nc2cccn(Cc3ccccc3Br)c2=O)cc1,51*,30*,63*,90*,81*
COc1ccc2c(c1)C(=O)C/C(=C\c1ccc(Cl)cc1)C2,8,20,16,21,20
COc1ccc(NC(=O)Cn2cc(C(=O)c3ccc(C)cc3)c(=O)c3ccccc32)cc1,38*,49*,41*,49*,85*
COc1cc2c(cc1OC)CN(CC(=O)Nc1cc([N+](=O)[O-])ccc1Cl)CC2,-2,-19,-11,-120,-18
CNC(=O)NC(=O)CSc1nnc(-c2ccc(Cl)cc2)o1,3,7,0,2,33*
CCC(=O)c1ccc(OCC(=O)Nc2ccc(C#N)cc2)cc1,3,-11,4,-6,47*
O=C1Cc2ccccc2C(=O)N1c1ccc2c(c1)OCO2,18,-52,36*,82*,66*
O=C(Cn1c(=O)n(Cc2ccc3c(c2)OCO3)c(=O)c2ccccc21)Nc1ccc2c(c1)OCCO2,13,-5,12,-2,0
N#Cc1ccc(-n2cc(-c3ccncn3)cn2)cc1,-4,-43,-10,-2,-15
COc1cccc(C2c3[nH]c4ccccc4c3C[C@H]3C(=O)N(c4ccccc4C(=O)NC4CCCC4)C(=O)N23)c1 (some centres undefined),-7,-189,-37,-25,-29
CCc1cccc(CC)c1NS(=O)(=O)c1ccc2c(c1)C(C)(C)C(=O)N2C,1,16,8,9,7
CC1(C)OC2=C(C(=O)c3cc(O)cc(O)c3C2=O)c2cc(CO)c(O)cc21,-4,0,27,10,82*
Cc1sc(NC(=O)/C=C/c2ccco2)nc1-c1ccccc1,4,1,54*,0,11
CCCCCCCCCC(O)CC(=O)NC(CC(N)=O)C(=O)NC(CCC(N)=O)C(=O)NC(C=O)CC(C)C (centres undefined),-5,5,12,0,-2
